According to PubChem BioAssay AID1159580 (chemical genetic matrix, 2015):
About 2,000 (36%) of roughly 5,500 compounds were called active. Roughly 18% stayed inconclusive and do not appear here. Some of the results follow. Values without a mark were called inactive. Cut-off read from the data, not from the text of the source: active = normalized growth mostly below about 0.91 (no sharp cut-off); inconclusive = no clear call, values can overlap the other calls; inactive = mostly above about 0.92.

Test: chemical genetic growth profiling, strain panel (AID 1159580);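 note: tested at 20 µM; growth read once vehicle control cultures reached saturation at 30 °C; 1 = growth at the plate median or of vehicle wells; lower values mean less growth of the strain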
Conditions: growth OD
[1] = S. cerevisiae deletion strains, locus YAL013W, strain DEP1, active compounds read low
[2] = S. cerevisiae deletion strains, locus YDR150W, strain NUM1, active compounds read low
[3] = S. cerevisiae deletion strains, locus YMR263W, strain SAP30, active compounds read low
[4] = S. cerevisiae deletion strains, locus YPL055C, strain LGE1, active compounds read low
[5] = S. cerevisiae deletion strains, locus YPL241C, strain CIN2, active compounds read low

Work on CN(/N=C\c1ccccc1)c1ncc(C(F)(F)F)cc1Cl yielded a normalized growth [1] of 0.975, a normalized growth (S. cerevisiae deletion strains, locus YBR229C, strain ROT2, active compounds read low) of 0.949 and a normalized growth (S. cerevisiae deletion strains, locus YCL061C, strain MRC1, active compounds read low) of 0.989. For the same compound, the normalized growth (S. cerevisiae deletion strains, locus YDL101C, strain DUN1, active compounds read low) was 0.96, the normalized growth (S. cerevisiae deletion strains, locus YDL134C, strain PPH21, active compounds read low) was 0.988 and the normalized growth [2] was 0.897. For the same compound, the normalized growth (S. cerevisiae deletion strains, locus YEL061C, strain CIN8, active compounds read low) was 0.938, the normalized growth (S. cerevisiae deletion strains, locus YGR078C, strain PAC10, active compounds read low) was 0.934 and the normalized growth (S. cerevisiae deletion strains, locus YHR030C, strain SLT2, active compounds read low) was 0.392 (active). The normalized growth (S. cerevisiae deletion strains, locus YHR087W, strain rtc3, active compounds read low) was 0.905 (active), the normalized growth (S. cerevisiae deletion strains, locus YJR043C, strain POL32, active compounds read low) was 0.99 and the normalized growth (S. cerevisiae deletion strains, locus YJR075W, strain HOC1, active compounds read low) was 0.921. For the same compound, the normalized growth (S. cerevisiae deletion strains, locus YLR039C, strain RIC1, active compounds read low) was 0.89, the normalized growth (S. cerevisiae deletion strains, locus YLR058C, strain SHM2 (second series), active compounds read low) was 0.953 and the normalized growth (S. cerevisiae deletion strains, locus YLR085C, strain ARP6, active compounds read low) was 0.775 (active). It also gave a normalized growth (S. cerevisiae deletion strains, locus YLR262C, strain YPT6, active compounds read low) of 0.88, a normalized growth (S. cerevisiae deletion strains, locus YML094W, strain GIM5, active compounds read low) of 0.929 and a normalized growth (S. cerevisiae deletion strains, locus YMR219W, strain ESC1, active compounds read low) of 0.978. It also gave a normalized growth [3] of 0.99, a normalized growth (S. cerevisiae deletion strains, locus YNL153C, strain GIM3, active compounds read low) of 0.984 and a normalized growth (S. cerevisiae deletion strains, locus YNL298W, strain CLA4 (second series), active compounds read low) of 0.949. The normalized growth (S. cerevisiae deletion strains, locus YNL322C, strain KRE1, active compounds read low) was 0.974, the normalized growth (S. cerevisiae deletion strains, locus YNR030W, strain Alg12, active compounds read low) was 0.89 and the normalized growth [4] was 0.901. The normalized growth [5] was 1.02, the normalized growth (S. cerevisiae deletion strains, locus YPR135W, strain CTF4, active compounds read low) was 0.907 and the normalized growth (S. cerevisiae strains, strain wild type, active compounds read low) was 0.98.

CN(C(=O)CCCOc1ccc2[nH]c(=O)ccc2c1)C1CCCCC1 showed a normalized growth [1] of 1.01, a normalized growth (S. cerevisiae deletion strains, locus YAL040C, strain CLN3, active compounds read low) of 0.998 and a normalized growth (S. cerevisiae deletion strains, locus YCL061C, strain MRC1 (second series), active compounds read low) of 0.998. The normalized growth [2] was 0.99, the normalized growth (S. cerevisiae deletion strains, locus YDR363W, strain ESC2, active compounds read low) was 1 and the normalized growth (S. cerevisiae deletion strains, locus YER002W, strain NOP16, active compounds read low) was 0.989. The normalized growth [3] was 0.989, the normalized growth (S. cerevisiae deletion strains, locus YMR307W, strain GAS1, active compounds read low) was 1.01 and the normalized growth (S. cerevisiae deletion strains, locus YNL175C, strain NOP13, active compounds read low) was 1.01. For the same compound, the normalized growth (S. cerevisiae deletion strains, locus YNL197C, strain WHI3, active compounds read low) was 1.02, the normalized growth (S. cerevisiae deletion strains, locus YNL224C, strain SQS1, active compounds read low) was 0.989 and the normalized growth (S. cerevisiae deletion strains, locus YOR083W, strain WHI5 (second series), active compounds read low) was 0.993. It also gave a normalized growth [4] of 1 and a normalized growth [5] of 0.999.
